# Unmarked numbers belong to inactive results.
# Test system: HCC1569
# Test: H1.0 immunofluorescence intensity relative to DMSO (% of DMSO); higher = stronger H1.0 induction, active = 140 or more
# Conditions: concentration: 10 µM; 24 h
# In short: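 In 384-well plates holding 800 HCC1569 or TDF cells per well in RPMI with 10% FBS, compounds were tested at 10 µM for 24 h at 37 °C in triplicate. Fixation used 3.7% formaldehyde. Staining used a rabbit anti-H1.0 antibody with an AlexaFluor 647 secondary, plus DAPI. Each value, H1.0 nuclear intensity or cell number, is a median of replicates shown as percent of the plate control, and HCC1569 values were smoothed for positional effects.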
# 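Note: TDF is a line of transformed human dermal fibroblasts of mesenchymal origin.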
row,SMILES,H1.0 immunofluorescence intensity
1,COc1ccc2c(c1)=NC1=C(C)NCCC=21 [Harmaline],93.9
2,COc1ccc2c(c1)C13CCCCC1C(C2)N(C)CC3 (stereo not given) [Dextromethorphan],107
3,C=CCN1CCC23c4c5ccc(O)c4OC2C(=NNC(=O)c2ccccc2)CCC3(O)C1C5 (stereo not given) [Naloxone benzoylhydrazone],93.3
4,CN1C2CCC1CC(OC(c1ccccc1)c1ccccc1N)C2 (stereo not given) [Aminobenztropine],90.2
5,CC1OC(=O)C(C(C)C)NC(=O)C(C(C)C)OC(=O)C(C(C)C)NC(=O)C(C)OC(=O)C(C(C)C)NC(=O)C(C(C)C)OC(=O)C(C(C)C)NC(=O)C(C)OC(=O)C(C(C)C)NC(=O)C(C(C)C)OC(=O)C(C(C)C)NC1=O (stereo not given) [Valinomycin],174 (active)
6,CCCN(CCC)C(=O)Cc1c(-c2ccc(Cl)cc2)nc2c(Cl)cc(Cl)cn12,100
7,C[N+](C)(C)CC#CCOC(=O)Nc1cccc(Cl)c1.[Cl-],87.7
8,[Cl-].c1ccc2c(c1)[I+]c1ccccc1-2 [Diphenyleneiodonium chloride],125
9,Br.CN1C2CC(OC(=O)C(CO)c3ccccc3)CC1C(O)C2 (stereo not given) [Anisodamine],94.6
10,CC=C(C)C(=O)OC1C(C)=C2C(C1OC(=O)CCCCCCC)C(C)(OC(C)=O)CC(OC(=O)CCC)C1(O)C2OC(=O)C1(C)O (stereo not given) [Thapsigargin],195 (active)
11,CCC1CN2CCc3cc(OC)c(OC)cc3C2CC1CC1NCCc2cc(OC)c(OC)cc21.Cl.Cl (stereo not given) [Emetine dihydrochloride hydrate],99
12,O=C1NC(=O)c2c1c1c3ccccc3[nH]c1c1[nH]c3ccccc3c21,127
13,O=C1CCCN1CC#CCN1CCCC1 [Oxotremorine],102
14,CN1C2CC(=O)CC1C(O)C2 (stereo not given) [6-Hydroxytropinone],89.2
15,COC1=C(OC)C(=O)C(=C2C(C)=C(C(=O)O)NC(c3ccc4c(n3)C(=O)C(N)=C(OC)C4=O)=C2N)C=C1 [Streptonigrin],128
16,Cl.Cl.c1ccc(CCCN2CCN(CCOC(c3ccccc3)c3ccccc3)CC2)cc1,102
17,CCCN(CCC)C1CCc2ccc(O)cc2C1 (racemic),95.4
18,"CC1=C(O)C(=O)C2OC2C1=O (single isomer, unassigned; (-))",117
19,O=C(NCCN1CCC2(CC1)C(=O)NCN2c1cccc(F)c1)c1ccc(F)c(F)c1,107
20,CCN(CC)C(=O)NC1CC2c3cccc4[nH]cc(c34)CC2N(C)C1 (stereo not drawn) [R(+)-Terguride],99.5
21,COc1ccc2c(c1OC)C(=O)OC2C1c2cc3c(cc2CCN1C)OCO3 (stereo not given),95.3
22,CC(=O)OC1C(=O)C2(C)C(O)CC3OCC3(OC(C)=O)C2C(OC(=O)c2ccccc2)C2(O)CC(O)C(C)=C1C2(C)C (stereo not given) [Baccatin III],105
23,Cl.NCCc1c[nH]c2ccccc12 [Tryptamine hydrochloride],97.2
24,"Cl.Clc1ccc(N2CCN(Cc3c[nH]c4ncccc34)CC2)cc1 [L-745,870 hydrochloride]",102
25,CC(C)C1(NC(=O)C2CC3c4cccc5[nH]cc(c45)CC3N(C)C2)OC2(O)C3CCCN3C(=O)C(Cc3ccccc3)N2C1=O (stereo not given) [Dihydroergocristine],117
26,CS(=N)(=O)CCC(N)C(=O)O [L-Methionine sulfoximine],98.4
27,CCCN1CCCC(c2cccc(O)c2)C1.Cl (stereo not drawn) [S(-)-3PPP hydrochloride],104
28,Cl.NN=C(N)N [Aminoguanidine hydrochloride],94.2
29,CC1=C(O)C(=O)C=C2C1=CC=C1C2(C)CCC2(C)C3CC(C)(C(=O)O)CCC3(C)CCC12C (stereo not given) [Celastrol],114
30,CS(=O)(=O)O.O.Oc1ccc2c3c1OC1c4oc5ccccc5c4CC4(O)C(C2)N(CC2CC2)CCC314 (stereo not given) [Naltriben methanesulfonate hydrate],119
